Screening data (PubChem)
This is a sample that favours compounds with a hit; in the whole collection about 11% have one here.
JMJD2A Tudor: qHTS Assay for Inhibitors of JMJD2A-Tudor Domain; Lysine-specific demethylase 4A (Homo sapiens), O75164; AlphaScreen JMJD2A-Tudor / H3K4me3 peptide binding; Potency, µM (highest dose often 114 µM), for the others: at the highest dose activity change, negative = inhibition, usual class: inhibitors; hit rate 4.4% among 390,000; note: % is set by controls: 0 for no effect and ±100 for the full control effect; nearly all actives have a fitted effect of over 50% in size
G9a block: qHTS Assay for Inhibitors of Histone Lysine Methyltransferase G9a. Histone-lysine N-methyltransferase EHMT2 (Homo sapiens), Q96KQ7. G9a H3K9 monomethylation, AlphaScreen, 2 h. Potency, µM (highest dose often 102 µM), inactives show at the top dose activity, negative = inhibition, most hits filed as inhibitors. hit rate 8.8% among 350,000. AID 504332, 2011; note: % is set by controls: 0 for no effect and ±100 for the full control effect; nearly all actives have a fitted effect of over 75% in size
Target sequence (Q96KQ7 913-1193 limits assumed): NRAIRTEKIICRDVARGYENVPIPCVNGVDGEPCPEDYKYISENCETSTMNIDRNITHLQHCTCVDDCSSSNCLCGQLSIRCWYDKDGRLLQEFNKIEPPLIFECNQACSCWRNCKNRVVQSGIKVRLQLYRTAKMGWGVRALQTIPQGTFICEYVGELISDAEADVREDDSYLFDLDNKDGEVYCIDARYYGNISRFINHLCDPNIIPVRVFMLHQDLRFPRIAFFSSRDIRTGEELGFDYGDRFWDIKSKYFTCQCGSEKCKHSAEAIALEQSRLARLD
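Chemiluminescent proximity detection of H3K9 monomethylation, read after 10 min bead incubation in the dark. Reaction: 20 nM G9a, 500 nM biotin-H3K9 peptide, 20 uM SAM cofactor, 2 h, room temperature, following 15 min enzyme-compound preincubation.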
L3MBTL1 block: qHTS Assay for the Inhibitors of L3MBTL1. AlphaScreen L3MBTL1–H3K9me1 peptide binding. hit rate 0.66% among 230,000. AID 485360, 2010. Lethal(3)malignant brain tumor-like protein 1 (Homo sapiens), Q9Y468. Potency, µM (top dose mostly 57.1 µM), for the others: at the highest dose activity, negative = inhibition, most hits filed as inhibitors; note: % is set by controls: 0 for no effect and ±100 for the full control effect; nearly all actives have a fitted effect of over 60% in size
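First, the protein-peptide complex forms for 30 min at room temperature (L3MBTL1 50 nM, biotinylated H3K9me1 peptide 75 nM). Next, compounds are pin-transferred and incubated 30 min. Finally, AlphaScreen beads are added and read after 30 min.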
HP1b chromo inh: HTS for Inhibitors of HP1-beta Chromodomain Interactions with Methylated Histone Tails. Chromobox protein homolog 1 (Homo sapiens), P83916. Potency, µM (top dose mostly 114 µM), inactives show at the highest dose activity change, negative = inhibition, actives largely listed as inhibitors. hit rate 0.56% among 390,000. AlphaScreen HP1-beta / biotin-H3K9me3 peptide binding; note: nearly all actives have a fitted effect of over 70% in size
Target sequence (P83916 whole entry, looked up): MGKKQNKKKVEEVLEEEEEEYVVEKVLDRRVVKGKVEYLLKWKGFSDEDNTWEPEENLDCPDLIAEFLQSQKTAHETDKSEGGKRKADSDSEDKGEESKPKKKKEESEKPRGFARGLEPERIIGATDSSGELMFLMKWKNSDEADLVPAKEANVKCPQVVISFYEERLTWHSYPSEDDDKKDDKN
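AlphaScreen: HP1-beta (50 nM) preformed 30 min with biotin-H3(1-18)K9me3 peptide (50 nM) in PBS pH 7.4, 0.01% Tween-20. Compound added for 30 min at RT, then streptavidin donor/nickel chelate acceptor beads (10 ug/mL) for 30 min.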
BAZ2B inh: qHTS Assay for Inhibitors of BAZ2B. AlphaScreen BAZ2B-H3K14Ac peptide displacement. Potency, µM (titrated, usually from 114 µM), without a hit: at the top dose activity change, negative = inhibition, usual class: inhibitors. hit rate 4.4% among 360,000; note: % is set by controls: 0 for no effect and ±100 for the full control effect; nearly all actives have a fitted effect of over 60% in size
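In this displacement format the biotinylated H3(5-23) peptide acetylated at Lys14 serves as ligand at 50 nM, with BAZ2B at 50 nM in PBS pH 7.4 containing 0.01% Tween-20. Donor and acceptor beads are 10 ug/mL final.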
Starred values were filed as active, the others as inactive; u = inconclusive; x = no result shown; [ ] = remark or other dose. Calls come from the whole dose curve; as a rule, active = well fitted inhibition curve with a large enough effect; inconclusive = small, poorly fitted or top-dose-only effect; inactive = no such curve, though single readings can be large or run the other way. Potency is the fitted concentration of half-maximal effect.

SMILES	JMJD2A Tudor	G9a block	L3MBTL1 block	HP1b chromo inh	BAZ2B inh
COc1ccc(S(=O)(=O)NCc2ccncc2)cc1NC(=O)c1ccccc1C	-23%	8.9µM*	2%	3%	12%
N=C(c1cccc([N+](=O)[O-])c1)N1CCCCCC1	-9%	15%	12%	43%	1%
O=C(Nc1ccc2c(c1)N(C1CCCC1)C(=O)c1ccccc1S2)c1ccccc1	-27%	-12%[59 µM]	x	21%	-12%
COc1ccccc1N1CCN(/N=C\c2ccc(C)o2)CC1	-28%	u	-5%	u	-8%[57.1 µM]
CCOC(=O)c1nnn(-c2nc(N3CCCC3)nc(N3CCCC3)n2)c1-c1ccccc1	79µM*	1%[59 µM]	3%	-6%	-3%
C=CCSc1nc2ccccc2n1S(=O)(=O)c1ccc(Cl)cc1	-36%	x	x	23%	x
Cc1ccc(C)c(CN2C(=O)c3ccccc3S(=O)(=O)c3ccc(C(=O)N4CCN(c5ccccn5)CC4)cc32)c1	-27%	u	x	6%	u
CCOC(=O)C1(CCOc2ccccc2)CCN(Cc2ccc(OC)c(O)c2)CC1	-24%	x	24%	19%	10%
Cc1ccc(C(=O)N2c3ccc(F)cc3CCC2C)o1 (centres undefined)	-12%	-8%[59 µM]	1%	34%	2%
O=C1NC(=O)/C(=C\c2ccsc2)N1	32µM*	-12%	x	-3%	45%
CC(C)NC(=O)Cn1c(=O)nc(-c2ccccc2)c2ccccc21	-2%	1%[59 µM]	x	11%	0%
Nc1cc(N)nc(SCc2cc([N+](=O)[O-])cc3c2OCOC3)n1	-2%[11.4 µM]	71µM*	-2%	36%	1%
CCCN(CCC)CCCNC(=O)c1nn(C)c2c1CS(=O)(=O)c1ccccc1-2	-5%	-44%[59 µM]	x	17%	-16%
CCOc1ccc(/C(O)=C2/C(=O)C(=O)N(c3ncccn3)C2c2ccc(Cl)cc2)cc1 (centres undefined)	-20%	50µM*	x	19%	u
O=C(c1ccc(-c2ccc([N+](=O)[O-])cc2)o1)N1CCCC(C(F)(F)F)C1 (centres undefined)	u	14µM*	-16%	u	u
O=S(=O)(NCC(c1ccco1)S(=O)(=O)c1cccs1)c1ccc(Cl)cc1 (centres undefined)	-5%	-26%[59 µM]	x	33%	-9%
Cc1ccc(CN2CC(C(=O)Nc3nnc(SCc4c(Cl)cccc4Cl)s3)CC2=O)cc1 (centres undefined)	u	10µM*	-21%	-6%	u
COc1ccccc1-c1nc(S(=O)(=O)c2ccc(Cl)cc2)c(N(C)C)o1	u	2.8µM*	x	u	u
Nc1ncnc2c1ncn2[C@@H]1O[C@H](CNS(=O)(=O)c2ccc3c(c2)CCN(C(=O)C(F)(F)F)C3)[C@@H](O)[C@H]1O	-5%	x	0%	48%	x
O=C(Cc1ccc(Cl)cc1)Nc1ncc([N+](=O)[O-])s1	-31%	35µM*	7%	-5%	-12%
COc1cc(C(=O)N(Cc2ccc(N(C)C)cc2)CC2CCCO2)cc(OC)c1OC (centres undefined)	-30%	u	x	5%	79µM*
CC(C)Cc1nnc(NC(=O)CN2C(=O)NC3(CCCC3)C2=O)s1	-6%	u	4%	27%	9%
O=C1/C(=C/c2cccc(O)c2)SC(=S)N1CC1CCCO1 (centres undefined)	-27%	-5%[12.7 µM]	-8%	21%[57 µM]	-5%
COC(=O)c1ccc2c(=O)n(NC(C)=O)c(=S)[nH]c2c1	3.5µM*	u	x	u	50µM*
COCCc1nn2c(=O)cc(COC(=O)c3ccccc3C)nc2s1	-21%	-2%[59 µM]	x	27%	-14%
SMILES	JMJD2A Tudor	G9a block	L3MBTL1 block	HP1b chromo inh	BAZ2B inh
Cc1cc2cc(CCNS(=O)(=O)c3ccc(Br)cc3)c(=O)[nH]c2cc1C	-32%	-5%[59 µM]	x	-6%	-12%
CCOc1ccc(-n2c(N)c(C(=O)N3CCN(C)CC3)sc2=S)cc1	-29%	45µM*	-11%	22%	-35%
O=C(O)CSCc1nc2scc(-c3ccccc3)c2c(=O)[nH]1	-5%[57.1 µM]	50µM*	0%	11%	-24%
COc1cc(C[C@@H](C)[C@@H](C)Cc2ccc(O)c(OC)c2)ccc1O	u	x	-14%	15%	x
CCOC(=O)c1cc(C)n(CC2CCC(C(=O)Nc3cccc(C(C)=O)c3)CC2)c1C (centres undefined)	-7%	u	x	14%	-28%
COc1ccccc1/C=C/C=c1\sc2nc(=O)c(Cc3ccccc3)nn2c1=O	56µM*	x	x	-22%	45µM*
O=C1Nc2ccccc2C(=O)C1(Cl)Cc1ccccc1 (centres undefined)	50µM*	u	9%	u	79µM*
CC(=O)Nc1ccc(S(=O)(=O)NC2=C(N3CCN(Cc4ccccc4)CC3)C(=O)c3ccccc3C2=O)cc1	35µM*	u	x	32µM*	20µM*
O=C(NN1C(=O)/C(=C\c2cccnc2)SC1=S)C(c1ccccc1)c1ccccc1	u	32µM*	-11%	u	-29%
CCCC(=O)Nc1nnc(SCc2cc(=O)c3cc(C)ccc3[nH]2)s1	-7%	5%[59 µM]	x	25%[57 µM]	9%
COc1ccc(CCNC(=O)CSCc2ccc([N+](=O)[O-])cc2)cc1OC	20µM*	5%	3%	u	-6%
CSc1ncc(C(=O)NCc2ccc(F)cc2)c(-c2ccccc2)n1	-9%	9%[59 µM]	x	12%	-1%
O=C(O)c1ccc(S(=O)(=O)c2ccc3c(c2)C(=O)N(NC(=O)c2ccccc2)C3=O)cc1	6%	-3%	x	46%	0%
Cc1cc(C)c(/C=C/c2onc(C)c2S(=O)(=O)N2CCC(C(=O)N(C)Cc3ccccc3)CC2)c(C)c1	-24%	-4%[59 µM]	x	9%[57 µM]	-17%
Cn1cc(C(=O)c2ccccc2)cc1-c1nc2ccccc2n1C	-34%	50µM*	-2%	-7%	-39%
Cc1[nH]c2ccccc2c1-c1csc(N)n1	-32%	79µM*	-11%	5%	u
C=CCCCCCCCCC(=O)OC	x	17%[59 µM]	x	x	x
COc1ccc(/C=C(/NC(=O)c2ccccc2)C(=O)N2CCOCC2)cc1OC	-15%	25%	x	19%	37%
CCN(c1ccccc1C)S(=O)(=O)c1nnc(NC(=O)c2ccc(OC)c(OC)c2)s1	-19%	1%[59 µM]	x	16%	-3%
